# Reference: PubChem BioAssay (EPA / NIEHS)
# Results filed as inconclusive are left out. The source made the active and inactive calls. How the source made its calls: active means hit-call score of the fitted dose curve at least 0.9, where 1 is the maximum; inconclusive means response in the unintended direction; inactive means score below 0.9.
# Legend:
# [1] = target: human Peroxisome Proliferator-activated Receptor alpha (PPARa), PPARA (gene 5465) (UniProt Q07869); assay: NVS_NR_hPPARa: NovaScreen (NVS) Nuclear Receptor Binding Assay for human Peroxisome Proliferator-activated Receptor alpha (PPARa) (AID 2283359);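 further: activity means loss of TR-FRET signal versus DMSO baseline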
# Summary of the method: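 Cell-free TR-FRET binding assay with extracted PPARα protein, read 1 h after dosing. Primary screen in duplicate at 25 uM, with actives retested in concentration series. Loss of signal versus DMSO.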
# [2] = target: guinea pig Sigma Receptor, Non-selective Binding, SIGMAR1 (gene 100135589) (UniProt Q60492); assay: NVS_OR_gSIGMA_NonSelective: NovaScreen (NVS) Nuclear Receptor Binding Assay for guinea pig Sigma Receptor, Non-selective Binding (AID 2283367)
# Summary of the method: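 Radioligand displacement on guinea pig brain membranes, read by filter-based scintillation counting 1 h after dosing. Loss of signal versus DMSO; initial duplicate single-point screen at 25 uM, actives followed in concentration series.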
# [3] = target: Retinoic acid receptor alpha (Homo sapiens) (UniProt P10276); assay: NVS_NR_hRARa_Agonist: NovaScreen (NVS) Nuclear Receptor Binding Assay for human Retinoic Acid Alpha Receptor Agonism (RAR) (AID 2283361)
# Summary of the method: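 Cell-free TR-FRET binding readout with extracted receptor protein, read 2 hours after dosing; gain-of-signal fitted relative to DMSO. Screened in duplicate at 25 uM, actives then run in concentration-response.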
# [4] = tested on: guinea pig Dopamine Transporter (DAT), gene 100714898; assay: NVS_TR_gDAT: NovaScreen (NVS) Transporter Assay for guinea pig Dopamine Transporter (DAT) (AID 2283369);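 further: active compounds lower bound radioligand signal relative to DMSO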
# Summary of the method: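 Guinea pig striatal membranes; radioligand displacement measured by filter-based scintillation counting 2 h after dosing. Initial duplicate screen at 25 uM, then concentration-response up to 50 uM for hits; loss of signal versus DMSO baseline.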
# [5] = target: Retinoic acid receptor alpha (Homo sapiens) (UniProt P10276); assay: NVS_NR_hRAR_Antagonist: NovaScreen (NVS) Nuclear Receptor Binding Assay for human Retinoic Acid Alpha Receptor Antagonism (RAR) (AID 2283358)
# Summary of the method: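 Cell-free TR-FRET binding assay with extracted human RARalpha in antagonist mode, read 2 h after dosing. Loss of signal was fitted relative to DMSO; the primary screen used 25 uM in duplicate, with concentration series on follow-up.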
# [6] = target: Glucocorticoid receptor (Homo sapiens) (UniProt P04150); assay: NVS_NR_hGR: NovaScreen (NVS) Nuclear Receptor Binding Assay for human Glucocorticoid Receptor (GR) (AID 2283363);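 further: activity is loss of specific radioligand binding signal relative to DMSO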
# Summary of the method: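 Cell-free radioligand displacement assay on extracted human GR, read 16 h after dosing by filter-based scintillation counting. Screened in duplicate at 25 uM, then concentration series for actives; loss of signal versus DMSO baseline.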
# PGR (gene 5241) = PGR (gene 5241) (UniProt P06401); assay: NVS_NR_hPR: NovaScreen (NVS) Nuclear Receptor Binding Assay for human Progestron Receptor (PR) (AID 2283360);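 further: active means loss of bound radioligand signal versus DMSO baseline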
# Summary of the method: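 T47D-derived receptor preparation, cell-free, with tritiated or iodinated radioligand displacement measured by scintillation 18 h post-dosing. Single 25 uM duplicate screen, then concentration series; signal loss relative to DMSO.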
# Chain of human Peroxisome Proliferator-activated Receptor alpha (PPARa), PPARA (gene 5465) (Q07869 whole entry, looked up): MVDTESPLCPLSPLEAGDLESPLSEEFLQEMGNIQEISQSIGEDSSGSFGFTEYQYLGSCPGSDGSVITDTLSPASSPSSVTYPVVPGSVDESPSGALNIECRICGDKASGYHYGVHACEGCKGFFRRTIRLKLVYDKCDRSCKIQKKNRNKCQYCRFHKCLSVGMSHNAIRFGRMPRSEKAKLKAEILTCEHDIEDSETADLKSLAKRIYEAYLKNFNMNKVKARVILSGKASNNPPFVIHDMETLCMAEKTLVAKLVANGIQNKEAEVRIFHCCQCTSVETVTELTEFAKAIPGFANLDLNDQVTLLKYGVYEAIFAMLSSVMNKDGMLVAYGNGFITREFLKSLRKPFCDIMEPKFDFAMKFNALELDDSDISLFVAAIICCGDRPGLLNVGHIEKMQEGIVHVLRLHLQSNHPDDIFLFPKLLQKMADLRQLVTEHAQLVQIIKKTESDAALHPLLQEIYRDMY
# Chain of Retinoic acid receptor alpha (Homo sapiens) (P10276 whole entry, looked up): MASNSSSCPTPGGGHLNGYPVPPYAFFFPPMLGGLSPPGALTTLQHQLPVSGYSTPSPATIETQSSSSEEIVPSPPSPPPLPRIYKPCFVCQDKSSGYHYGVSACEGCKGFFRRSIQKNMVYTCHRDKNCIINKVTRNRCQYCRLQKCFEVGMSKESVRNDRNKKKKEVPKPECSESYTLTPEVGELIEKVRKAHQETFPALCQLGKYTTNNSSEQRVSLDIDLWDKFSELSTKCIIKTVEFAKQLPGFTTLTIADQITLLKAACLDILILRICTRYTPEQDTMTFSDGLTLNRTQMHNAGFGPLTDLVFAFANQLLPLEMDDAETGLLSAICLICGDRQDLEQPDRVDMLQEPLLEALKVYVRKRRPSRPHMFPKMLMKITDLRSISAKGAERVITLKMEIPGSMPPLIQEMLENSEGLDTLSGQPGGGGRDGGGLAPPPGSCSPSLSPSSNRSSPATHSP
# Chain of Glucocorticoid receptor (Homo sapiens) (P04150 whole entry, looked up): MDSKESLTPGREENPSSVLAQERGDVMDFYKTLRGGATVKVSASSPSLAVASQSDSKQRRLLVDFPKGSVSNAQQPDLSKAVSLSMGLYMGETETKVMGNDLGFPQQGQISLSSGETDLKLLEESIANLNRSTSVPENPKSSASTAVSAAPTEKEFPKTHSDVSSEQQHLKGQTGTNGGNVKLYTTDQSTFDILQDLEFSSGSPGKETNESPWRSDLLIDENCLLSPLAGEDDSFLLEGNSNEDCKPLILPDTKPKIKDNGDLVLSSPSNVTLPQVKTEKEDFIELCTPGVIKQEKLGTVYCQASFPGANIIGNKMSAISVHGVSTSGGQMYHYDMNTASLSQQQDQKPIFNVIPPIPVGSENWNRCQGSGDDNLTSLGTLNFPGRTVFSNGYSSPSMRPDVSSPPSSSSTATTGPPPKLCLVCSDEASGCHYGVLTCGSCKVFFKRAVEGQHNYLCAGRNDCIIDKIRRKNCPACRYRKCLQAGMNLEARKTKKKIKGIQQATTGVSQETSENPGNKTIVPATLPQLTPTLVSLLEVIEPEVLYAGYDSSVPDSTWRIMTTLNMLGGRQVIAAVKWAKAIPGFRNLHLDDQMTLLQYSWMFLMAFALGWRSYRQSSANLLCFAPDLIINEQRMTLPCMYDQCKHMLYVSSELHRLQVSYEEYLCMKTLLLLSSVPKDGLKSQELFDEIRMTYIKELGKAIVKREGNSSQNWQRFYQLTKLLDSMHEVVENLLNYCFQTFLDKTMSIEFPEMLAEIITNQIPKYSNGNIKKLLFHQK
# Chain of guinea pig Sigma Receptor, Non-selective Binding, SIGMAR1 (gene 100135589) (Q60492 whole entry, looked up): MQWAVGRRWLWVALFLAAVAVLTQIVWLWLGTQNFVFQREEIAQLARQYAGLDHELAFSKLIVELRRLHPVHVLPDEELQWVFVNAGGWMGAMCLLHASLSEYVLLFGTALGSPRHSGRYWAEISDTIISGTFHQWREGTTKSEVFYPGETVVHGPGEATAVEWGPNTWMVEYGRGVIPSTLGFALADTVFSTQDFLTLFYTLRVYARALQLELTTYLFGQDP
# Chain of PGR (gene 5241) (P06401 whole entry, looked up): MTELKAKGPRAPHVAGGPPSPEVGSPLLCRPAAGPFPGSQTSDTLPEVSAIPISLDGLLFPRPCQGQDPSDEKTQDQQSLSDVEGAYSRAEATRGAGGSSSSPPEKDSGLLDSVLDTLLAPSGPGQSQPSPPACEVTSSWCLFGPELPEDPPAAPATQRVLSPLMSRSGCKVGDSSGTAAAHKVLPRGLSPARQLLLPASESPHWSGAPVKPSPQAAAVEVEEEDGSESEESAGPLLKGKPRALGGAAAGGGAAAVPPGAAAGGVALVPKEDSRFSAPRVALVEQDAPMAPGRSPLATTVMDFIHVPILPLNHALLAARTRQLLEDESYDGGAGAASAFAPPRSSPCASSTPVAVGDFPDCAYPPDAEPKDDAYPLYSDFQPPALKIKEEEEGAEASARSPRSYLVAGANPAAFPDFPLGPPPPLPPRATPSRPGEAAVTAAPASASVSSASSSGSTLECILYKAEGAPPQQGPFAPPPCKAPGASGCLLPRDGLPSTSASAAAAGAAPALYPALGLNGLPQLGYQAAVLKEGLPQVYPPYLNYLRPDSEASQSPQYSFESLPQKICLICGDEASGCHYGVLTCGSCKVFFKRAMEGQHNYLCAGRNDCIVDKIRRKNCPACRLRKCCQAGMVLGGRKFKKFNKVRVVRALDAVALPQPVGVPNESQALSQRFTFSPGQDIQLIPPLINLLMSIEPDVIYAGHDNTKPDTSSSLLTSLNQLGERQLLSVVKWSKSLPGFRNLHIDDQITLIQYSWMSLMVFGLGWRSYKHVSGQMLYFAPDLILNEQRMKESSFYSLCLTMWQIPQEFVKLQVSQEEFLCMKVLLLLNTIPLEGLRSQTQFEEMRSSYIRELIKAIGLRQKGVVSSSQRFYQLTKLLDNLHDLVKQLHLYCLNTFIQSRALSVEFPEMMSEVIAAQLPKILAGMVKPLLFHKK
smiles,measurement,setting,value
CCOP(=S)(OCC)SCSCC,outcome,[1],inactive
CCCCN(CCCC)N=O,outcome,[1],inactive
same,AC50,[2],25 µM (active)
CCCCc1ccc(O)cc1,outcome,[3],inactive
CC(C)(C)c1ccc(O)cc1,outcome,[4],inactive
CC1(C)CN=C(NN=C(/C=C/c2ccc(C(F)(F)F)cc2)/C=C/c2ccc(C(F)(F)F)cc2)NC1,AC50,[5],25 µM (active)
same,outcome,[1],inactive
C=CC(=O)OCC(CC)(COC(=O)C=C)COC(=O)C=C,AC50,[6],14 µM (active)
CCCCOCCOP(=O)(OCCOCCCC)OCCOCCCC,outcome,[3],inactive
Nc1cc2c3c(c1)C(c1ccccc1)=N[C@@H](NC(=O)c1cccnc1)C(=O)N3CC2,outcome,PGR (gene 5241),inactive
